ssDAF-12 act = activates DAF-12 receptor from parasite S. stercoralis; AID 652126; activation, % at 6.8 µM; HEK293 ssDAF-12/GRIP1 lit1-tk-luc reporter, luminescence; % of 3 µM dafachronic acid response; 370,000 tested, 1% active;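 active = activation above the mean over all tested compounds plus 3 SD, cut at about 0.9% in these data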
NF-kB neuron act = NF-kB expression increase, human neuronal cells; NF-kB reporter expression; hits give high values; fold change at 12.5 µM; 190,000 tested, 1.6% active; AID 1239; in the data active = fold change above about 3.3
hcDAF-12 act = activators of H. contortus DAF-12 nuclear receptor; 370,000 tested, 1.4% active; AID 652067; activation, % at 6.8 µM; HEK293 hcDAF-12 lit1-tk-luc reporter, luminescence; 0% DMSO, 100% Δ7-dafachronic acid;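 active = activation above the mean of all tested compounds plus 3 SD, cut at about 5.5% in these data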
APP 5'UTR act = activates APP 5'UTR luciferase reporter; SH-SY5Y APP 5'UTR luciferase reporter, luminescence; zero percent = DMSO vehicle wells; activation, % at 2 µM; 190,000 tested, 1% active;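 active = activation above a set limit, based on mean plus 3 SD of controls, cut at about 140% in these data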
hgDAF-12 ag = agonists of H. glycines DAF-12 nuclear receptor. activation, % at 6.8 µM. 370,000 tested, 1.8% active. AID 687014. HEK293 GAL4-hgDAF12 UAS-luciferase reporter, agonist luminescence; normalized to butyrate control;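 active = activation above a cutoff set at the mean of all screened compounds plus 3 SD, cut at about 10% in these data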
hgDAF12 ag = confirmation of H. glycines DAF-12 agonists; shares compounds with hgDAF-12 ag; HEK293 GAL4-hgDAF12 luciferase reporter, agonist mode; percent of butyrate response; activation, % at 6.8 µM; 3,300 tested, 80% active;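 active = mean activation over triplicate wells above the hit cutoff derived from the earlier primary screen, cut at about 11% in these data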
LXRb DAF12 ctr = counter-screen for DAF-12 agonists: agonists of human LXR-beta; shares compounds with hgDAF-12 ag; HEK293 Gal4-LXR luciferase reporter, 24 h; activation, % at 6.8 µM; 3,300 tested, under 10 active;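 active = mean activation of the triplicate above a set limit carried over from the primary screen, none filed active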
Target sequence (P55055 whole entry, looked up, the tested form may be a part): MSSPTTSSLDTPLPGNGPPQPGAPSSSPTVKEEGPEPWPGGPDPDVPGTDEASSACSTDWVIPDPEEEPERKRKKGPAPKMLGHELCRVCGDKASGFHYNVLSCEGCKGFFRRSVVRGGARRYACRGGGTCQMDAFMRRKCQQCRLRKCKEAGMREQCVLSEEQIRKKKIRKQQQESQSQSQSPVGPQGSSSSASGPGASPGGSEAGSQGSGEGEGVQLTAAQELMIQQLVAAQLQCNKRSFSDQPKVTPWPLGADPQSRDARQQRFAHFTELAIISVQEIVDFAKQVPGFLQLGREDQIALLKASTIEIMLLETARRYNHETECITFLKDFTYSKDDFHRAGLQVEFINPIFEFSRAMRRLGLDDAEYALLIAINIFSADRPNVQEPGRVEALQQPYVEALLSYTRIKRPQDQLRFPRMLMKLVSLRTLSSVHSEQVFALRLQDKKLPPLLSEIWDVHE
Large screens that a line does not name were inactive (follow-up assays come after a bar, where shown). Most compounds without a hit are left out; they make up all but 3.4% or so of the library.

O=C(NCc1ccc(C(=O)N2CCCN(Cc3ccccc3)CC2)cc1)c1cccc(Br)c1	none (no result: NF-kB neuron act, APP 5'UTR act)
COCCNC(=O)/C(C#N)=C/c1cc(C)n(-c2ccc(C)cc2)c1C	NF-kB neuron act 6.2, hcDAF-12 act 6.1, APP 5'UTR act 154, hgDAF-12 ag 22 | hgDAF12 ag 15 | LXRb DAF12 ctr inactive
CC(C)C(N)c1csc(Nc2nncc3ccccc23)n1 (configuration not stated)	hgDAF-12 ag 14 (no result: NF-kB neuron act, APP 5'UTR act) | hgDAF12 ag inactive | LXRb DAF12 ctr inactive
OCc1cn(-c2ccccc2)nc1-c1cc2ccccc2o1	ssDAF-12 act 1.1, NF-kB neuron act 9.7, hgDAF-12 ag 14 | hgDAF12 ag 15 | LXRb DAF12 ctr inactive
O=C(NCc1ccccc1)c1cccnc1	none (no result: NF-kB neuron act, APP 5'UTR act)
COC(=O)[C@]12C[C@H](CC(=O)NCCc3ccccc3OC)C(=O)N(Cc3cccc4ccccc34)C1=C[C@H](COCc1ccccc1)O[C@@H]2C	none (no result: NF-kB neuron act, APP 5'UTR act)
CC(N)c1csc(Nc2nncc3ccccc23)n1 (configuration not stated)	none (no result: NF-kB neuron act, APP 5'UTR act)
COC(=O)[C@]12C[C@H](CC(=O)NCCCCc3ccccc3)C(=O)N(CCC3=CCCCC3)C1=C[C@H](C(C)C)O[C@@H]2C1CC1	none (no result: NF-kB neuron act, APP 5'UTR act)
Cc1cc(NC(=O)C2COc3ccccc3O2)no1 (configuration not stated)	hgDAF-12 ag 19.4 | hgDAF12 ag inactive | LXRb DAF12 ctr inactive
CC(C)n1cc(NC(=O)c2cc(-c3ccccc3)on2)cn1	hgDAF-12 ag 14 | hgDAF12 ag 16 | LXRb DAF12 ctr inactive
Cc1ccccc1Cn1cc(NC(=O)c2cc(-c3ccco3)on2)cn1	hgDAF-12 ag 39 | hgDAF12 ag inactive | LXRb DAF12 ctr inactive
O=C(N/N=C/c1ccccn1)c1cc(-c2cccc3ccccc23)n[nH]1	hgDAF-12 ag 14 | hgDAF12 ag inactive | LXRb DAF12 ctr inactive
COC1=C[C@H](C(=O)NCc2ccc(Br)cc2)[C@H](C)[C@@H](c2ccccc2)CC1=O	none (no result: NF-kB neuron act, APP 5'UTR act)
Cc1ccc(-c2nc3ncccn3c2NC(=O)c2ccccc2)cc1	none (no result: NF-kB neuron act, APP 5'UTR act)
Clc1ccc(-n2ncc3c(NCc4ccccn4)ncnc32)cc1	none
Cc1n[nH]c(=S)n1/N=C/c1ccc(OCc2ccc(Cl)cc2Cl)cc1	none
O=C(CSc1nnc(-c2cccnc2)n1-c1ccc(Cl)cc1)Nc1ccc(S(=O)(=O)Nc2nccs2)cc1	none (no result: NF-kB neuron act, APP 5'UTR act)
CC1CCN(c2ccc(C(=O)O)cc2NS(=O)(=O)c2ccc(Cl)s2)CC1	none (no result: NF-kB neuron act, APP 5'UTR act)
O=C(N/N=C/c1sc(=O)n(-c2ccccc2)c1Cl)c1ccccc1	hgDAF-12 ag 23.7 | hgDAF12 ag 15.8 | LXRb DAF12 ctr inactive
COc1ccc(-c2c(C#Cc3ccsc3)c3cc(Br)ccc3n2C)cc1	none (no result: NF-kB neuron act, APP 5'UTR act)
COc1ccc(-c2ccc(-c3noc(-c4ccco4)n3)c(OC)n2)cc1	none
CCCN(CC1CC1)c1c2c(nc3ncnn13)CCCC2	none (no result: NF-kB neuron act, APP 5'UTR act)
COCCCN=C1NN=C(c2cc(C)n(Cc3ccco3)c2C)CS1	ssDAF-12 act 1.6, hgDAF-12 ag 15 | hgDAF12 ag inactive | LXRb DAF12 ctr inactive
CN=c1scc(-c2cccs2)n1/N=C/c1ccc(O)c(O)c1O	NF-kB neuron act 5, hcDAF-12 act 6.1, hgDAF-12 ag 13.6 | hgDAF12 ag 11.0 | LXRb DAF12 ctr inactive
Cc1nn2cc(-c3ccc(-c4ccccc4)cc3)nc2s1	NF-kB neuron act 4.4, hcDAF-12 act 5.7, hgDAF-12 ag 15.3 | hgDAF12 ag 16.0 | LXRb DAF12 ctr inactive
O=C(NCC(c1ccccc1)c1ccccc1)[C@H](Cc1c[nH]c2ccccc12)NC1(C(=O)NC2CCCCC2)CCCCCC1	none (no result: NF-kB neuron act, APP 5'UTR act)
COc1ccc(-c2cn3nc(SCC(=O)NCC4CCCO4)ccc3n2)cc1 (configuration not stated)	hgDAF-12 ag 14 (no result: NF-kB neuron act, APP 5'UTR act) | hgDAF12 ag 15 | LXRb DAF12 ctr inactive
COc1ccc(C(C(=O)NCc2ccccc2)n2c(=O)c(-c3cc4ccccc4[nH]3)nc3ccccc32)cc1 (configuration not stated)	none (no result: NF-kB neuron act, APP 5'UTR act)
Cc1ccc(N2C(=O)c3ccc(N)cc3C2=O)cc1	NF-kB neuron act 3.5, hgDAF-12 ag 16 | hgDAF12 ag 16 | LXRb DAF12 ctr inactive
Nc1ccc2nc(SCc3cccc(F)c3)sc2c1	NF-kB neuron act 6.11, hgDAF-12 ag 15.6 | hgDAF12 ag 11.5 | LXRb DAF12 ctr inactive
Cc1ccc(-c2cc(C(=O)NN=Cc3ccccc3OCC(=O)O)[nH]n2)cc1	none (no result: NF-kB neuron act, APP 5'UTR act)
CCn1ccc(C(=O)Nc2cccc(Cl)c2)n1	hgDAF-12 ag 15 | hgDAF12 ag inactive | LXRb DAF12 ctr inactive
COc1cccc(-c2noc(-c3cccnc3)n2)c1	NF-kB neuron act 5.5, hgDAF-12 ag 14 | hgDAF12 ag 15 | LXRb DAF12 ctr inactive

Assay outcomes deposited in PubChem BioAssay by several laboratories.
